Screening results (PubChem)
Rows were chosen to be rich in hits. Some 11% of all compounds tested hit in one or more screens of this group.
HP1b chromo inh = HP1-beta chromodomain-methylated histone interaction inhibition; P83916; AlphaScreen HP1-beta / biotin-H3K9me3 peptide binding; Potency, µM (doses to about 114 µM), inactives show at the top dose activity change, negative = inhibition, actives largely listed as inhibitors; 390,000 compounds, 0.56% hits; AID 540317; also: nearly all actives have a fitted effect of over 70% in size
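AlphaScreen: HP1-beta (50 nM) preformed 30 min with biotin-H3(1-18)K9me3 peptide (50 nM) in PBS pH 7.4, 0.01% Tween-20. Compound added for 30 min at RT, then streptavidin donor/nickel chelate acceptor beads (10 ug/mL) for 30 min.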
VDR inh = blocks the human vitamin D receptor; P11473; VDR-SRC2-3 peptide fluorescence polarization, 2 h; Potency, µM, without a hit: max response, negative = inhibition, actives largely listed as inhibitors; 400,000 compounds, 0.93% hits; AID 504847; also: % is scaled to controls: 0 for no effect and ±100 for the full control effect
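Two reagent solutions held at 4 deg C in the dark were dispensed, compounds pinned at 23 nl, and the mixture incubated 2 h at room temperature. Read-out: fluorescence polarization of VDR–SRC2-3 peptide binding.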
BAZ2B inh = blocks human BAZ2B; Q9UIF8; AID 504333; AlphaScreen BAZ2B-H3K14Ac peptide displacement; Potency, µM (titrated, usually from 114 µM), inactives show at the highest dose activity change, negative = inhibition, hits mostly inhibitors; 360,000 compounds, 4.4% hits; also: % is scaled to controls: 0 for no effect and ±100 for the full control effect; nearly all actives have a fitted effect of over 60% in size
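In this displacement format the biotinylated H3(5-23) peptide acetylated at Lys14 serves as ligand at 50 nM, with BAZ2B at 50 nM in PBS pH 7.4 containing 0.01% Tween-20. Donor and acceptor beads are 10 ug/mL final.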
JMJD2A Tudor = JMJD2A Tudor domain (human) inhibition | O75164 | AlphaScreen JMJD2A-Tudor / H3K4me3 peptide binding | Potency, µM (top dose mostly 114 µM), without a hit: at the highest dose activity change, negative = inhibition, actives largely listed as inhibitors | 390,000 compounds, 4.4% hits; also: % is scaled to controls: 0 for no effect and ±100 for the full control effect; nearly all actives have a fitted effect of over 50% in size
G9a inh = G9a (human) methyltransferase inhibition; Q96KQ7; G9a H3K9 monomethylation, AlphaScreen, 2 h; Potency, µM (series often up to 102 µM), inactives show at the highest dose activity, negative = inhibition, hits mostly inhibitors; 350,000 compounds, 8.8% hits; also: % is scaled to controls: 0 for no effect and ±100 for the full control effect; nearly all actives have a fitted effect of over 75% in size
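Using a bead-based AlphaScreen, monomethylated H3K9 product from 2 h room-temperature reactions (G9a 20 nM, peptide 500 nM, SAM 20 uM) was detected with 0.5 ug/mL rabbit anti-H3K9me1 antibody.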
PLK1 PBD block = PLK1 (human) polo-box domain binding inhibition; Plk1 PBD binding of FITC phosphopeptide, fluorescence polarization; AID 720504; 360,000 compounds, 2.8% hits; Potency, µM, for inactives: max response, negative = inhibition, usual class: inhibitors; also: series mostly up to about 57 µM; % is scaled to controls: 0 for no effect and ±100 for the full control effect; nearly all actives have a fitted effect of over 65% in size
Target sequence (P53350 whole entry, looked up, the tested form may be a part): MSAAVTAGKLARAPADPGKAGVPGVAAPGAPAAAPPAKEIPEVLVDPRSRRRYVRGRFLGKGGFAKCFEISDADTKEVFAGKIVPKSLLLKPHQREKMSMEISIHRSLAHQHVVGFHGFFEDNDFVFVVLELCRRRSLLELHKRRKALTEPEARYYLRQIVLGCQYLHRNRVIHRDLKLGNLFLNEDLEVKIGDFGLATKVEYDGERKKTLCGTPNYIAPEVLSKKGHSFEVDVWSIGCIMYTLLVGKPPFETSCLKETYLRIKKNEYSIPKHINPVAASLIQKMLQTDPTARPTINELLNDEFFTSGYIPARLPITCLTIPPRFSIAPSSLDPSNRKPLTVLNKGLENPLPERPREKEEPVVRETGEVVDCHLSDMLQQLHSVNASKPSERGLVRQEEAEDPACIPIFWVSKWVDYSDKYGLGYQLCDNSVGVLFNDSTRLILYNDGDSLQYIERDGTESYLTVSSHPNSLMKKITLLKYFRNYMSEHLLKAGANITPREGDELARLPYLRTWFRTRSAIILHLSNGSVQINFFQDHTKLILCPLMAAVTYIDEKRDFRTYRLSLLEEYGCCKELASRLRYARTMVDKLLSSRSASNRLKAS
* marks the source's active call; other numbers are inactive results; ? = inconclusive; nt = not tested or not shown; ! = not active in a repeat; [ ] = dose if it differs, or a comment. Calls follow the shape of the dose curve; as a rule, active = well fitted curve in the direction sought with a large enough effect; inconclusive = small, poorly fitted or top-dose-only effect, or another doubt; inactive = no such curve, though single readings can be large; an effect the other way counts as inactive or inconclusive. Potency is read from the fitted curve at half-maximal effect.

SMILES	HP1b chromo inh	VDR inh	BAZ2B inh	JMJD2A Tudor	G9a inh	PLK1 PBD block
COc1ccc(CN2CCNC(=O)C2CC(=O)N(C)CC2CCOCC2)cc1OC (stereo not given)	32%	-7%	-16%	-4%	79µM*	-1%
O=C(NNC(=S)NCc1ccccc1)c1cccnc1	43%	-3%	10%	-24%	29%	1%
CC1(C)CC(=O)C(C(c2ccc3c(c2)OCO3)C2C(=O)CC(C)(C)CC2=O)C(=O)C1	nt	nt	nt	nt	nt	17µM*
O=C1NC[C@H](CCCCN2C[C@H](Cc3ccccc3)N(CCC3CCCCC3)C(=O)C2=O)N(CC2CCCCC2)C1=O	nt	nt	nt	nt	nt	-7%
Cc1cc(C)n2nc(SCC(=O)N3CC(C)CC(C)C3)nc2n1 (stereo not given)	15%	2%	nt	-19%	nt	3%
O=C(/C=C/c1ccccn1)c1cc(Br)ccc1O	1%	?	-13%	-20%	?	11µM*
CCn1c(/C=C/c2c(C)[nH]c3ccccc23)nc2ccccc2c1=O	14%	-4%	3%	-6%	7%[59 µM]	17%
CCCCCc1nnc(NC(=O)Cc2ccc([N+](=O)[O-])cc2)s1	6%	-11%	-2%	-32%	45µM*	?
COCCn1c(-c2ccco2)csc1=Nc1cccnc1	-11%	-12%	?	89µM*	?	-22%
O=C(NN=C1CCN(Cc2ccccc2)CC1)c1ccccc1	-17%	-11%	-7%	7.9µM*	34%[59 µM]	-15%
CN(CCC(=O)c1ccccc1)CCC(=O)c1ccccc1	14%	-12%	5%	-11%	32µM*	27µM*
O=C(C[n+]1ccccc1)Nc1c(Cl)cc(Cl)cc1Cl	25%	6%	35µM*	-8%	nt	-9%
Cc1ccc(-c2nc3nc(C)cc(C)n3c2Nc2ccc3c(c2)OCCO3)cc1	-18%	21%	?	?	?	nt
COc1ccccc1OCC(=O)NNC(=O)CSC(=S)N1CCCC1	29%	-6%	4%	-17%	26%[12.7 µM]	-11%
CC/C=C\C/C=C\C/C=C\C/C=C\C/C=C\C/C=C\CCC(=O)O	nt	32µM*!	nt	nt	7.1µM*	nt
O=C(CSc1ncc(S(=O)(=O)c2ccc(Br)cc2)c(=O)[nH]1)NCc1ccc(Cl)cc1	24%	-12%	5%	-2%	-2%[59 µM]	nt
CCc1ccc(C(=O)c2cn(CC(=O)Nc3cccc(OC)c3)c3ccc(OC)cc3c2=O)cc1	3%	-15%	50µM*	11µM*	10µM*	nt
Cn1ncc2c(Nc3cccc(C#N)c3)ncnc21	29%	14%	3%	?	-9%[59 µM]	nt
O=S(=O)(c1cccc2nsnc12)N1CCc2ccccc21	-14%	20%	71µM*	?	?	-2%
O=C(Cc1ccc(Cl)cc1)Oc1cccc2cccnc12	21%	6%	10µM*	25µM*	?	-2%
O=S(=O)(Nc1nc2ccccc2nc1NCc1ccco1)c1cccs1	7%	-20%	-8%	-17%	50µM*	-21%
COc1ccc(-c2cc(CNc3nc(NCc4ccccc4OC)nc4ccsc34)on2)cc1	nt	nt	nt	nt	nt	-6%
Cc1nc2ccccn2c1/C(O)=C1\C(=O)C(=O)N(CCN2CCOCC2)C1c1ccncc1 (stereo not given)	2%	14%	?	25µM*	?	-6%
CC(C)NCCOCCOc1ccc(Cl)cc1Br	-18%	0%	?	3.2µM*	?	-3%
O=C(CSc1nnc(-c2ccncc2)o1)Nc1ccc(F)c(F)c1	60%	0%	5%	4%	?	2%
SMILES	HP1b chromo inh	VDR inh	BAZ2B inh	JMJD2A Tudor	G9a inh	PLK1 PBD block
O=C1c2ccccc2CC1Sc1nnc(-c2ccccn2)o1 (stereo not given)	14%	?	11%	-29%	?	24µM*
Oc1cccc(C(Nc2nccs2)c2ccc3cccnc3c2O)c1 (stereo not given)	?	-2%	28µM*	32µM*	?	?
CCc1nnc(NC(=O)C(=O)NCCOC(=O)c2ccccc2)s1	15%	10%	?	?	?	-7%
Cc1nc2c(C)cccn2c1/C(O)=C1\C(=O)C(=O)N(CCN2CCOCC2)C1c1cccs1 (stereo not given)	2%	17%	?	?	20µM*	-4%
CC(C)c1ccc(N2C(=O)C(Cl)=C(N3CCOCC3)C2=O)cc1	31%	-16%	-4%	-7%	10%	-18%
COc1cc(/C=C/C(=O)O)cc(Br)c1O	28%	18%	?	-4%	20%[12.7 µM]	0%
CC(C)c1ccc(NC(=O)c2ccc(NC(=O)CCS(=O)(=O)c3cccs3)cc2)cc1	16%	-4%	1%	-14%	-4%[59 µM]	nt
Cn1c(NN)nc2sc3c(c2c1=O)CC(C)(C)OC3	-10%	7%	-4%	?	-31%[59 µM]	-7%
C=CCOc1ccccc1CNc1ccc2c(c1)OCCO2	?	-4%	71µM*	50µM*	8.9µM*	?
CC(=O)c1ccc(S(=O)(=O)NCCC(=O)NC2CCN(Cc3ccccc3)CC2)cc1	14µM*	0%	nt	4.5µM*	nt	-17%
Cc1cc2c(s1)c1cnn(Cc3cccc(C(F)(F)F)c3F)c(=O)c1n2C	nt	nt	nt	-28%	nt	nt
Cc1cccc(NC(=S)NNC(=O)c2cc3c(s2)CCC(C)C3)c1C (stereo not given)	-7%	6%	11%	?	?	-20%
O=C(NC(=S)Nc1ccc(NC(=O)c2cccs2)cc1)c1ccco1	?	?	-4%	?	-13%[59 µM]	19µM*
Cc1n(-c2ccccc2)c2ccc(Cl)cc2[n+]1CCO	-20%	2%	-17%	?	8.9µM*	-7%
CSc1nnc(C)c(/C=C/NOCc2cccc(F)c2)n1	5%	-8%	?	-26%	22µM*	0%
Cc1cc(C)c(C)c(OCCCCN(C)Cc2ccccc2)c1	?	16%	50µM*	11µM*	10µM*	4%
CC(=O)NS(=O)(=O)c1ccc(NS(=O)(=O)c2ccccc2[N+](=O)[O-])cc1	36%	12%	-3%	6%	nt	1%
O=Cc1cccn1-c1ccc(O)cc1	39%	-4%	79µM*	-1%	-20%	2%
CNC(=S)N1N=C(c2ccc(C)cc2)CC1c1ccc(OC)cc1 (stereo not given)	31%	7%	-35%	-15%	8%[0.501 µM]	-4%
